Results published in article PMC4336329 (PLoS ONE, 2015).
The campaign covered roughly 310,000 compounds. About 2,200 (0.71%) showed an effect of 50% or more. Effects have a minus sign here. For the sample, strong results were picked, then their nearest neighbours and some compounds at random.

Target: human ether-à-go-go-related gene (hERG) potassium channel (human, UniProt Q12809)
Assay: primary screen, population patch clamp on CHO cells stably expressing hERG; higher = less effect of the substance

Chain of human ether-à-go-go-related gene (hERG) potassium channel (Q12809 whole entry, looked up): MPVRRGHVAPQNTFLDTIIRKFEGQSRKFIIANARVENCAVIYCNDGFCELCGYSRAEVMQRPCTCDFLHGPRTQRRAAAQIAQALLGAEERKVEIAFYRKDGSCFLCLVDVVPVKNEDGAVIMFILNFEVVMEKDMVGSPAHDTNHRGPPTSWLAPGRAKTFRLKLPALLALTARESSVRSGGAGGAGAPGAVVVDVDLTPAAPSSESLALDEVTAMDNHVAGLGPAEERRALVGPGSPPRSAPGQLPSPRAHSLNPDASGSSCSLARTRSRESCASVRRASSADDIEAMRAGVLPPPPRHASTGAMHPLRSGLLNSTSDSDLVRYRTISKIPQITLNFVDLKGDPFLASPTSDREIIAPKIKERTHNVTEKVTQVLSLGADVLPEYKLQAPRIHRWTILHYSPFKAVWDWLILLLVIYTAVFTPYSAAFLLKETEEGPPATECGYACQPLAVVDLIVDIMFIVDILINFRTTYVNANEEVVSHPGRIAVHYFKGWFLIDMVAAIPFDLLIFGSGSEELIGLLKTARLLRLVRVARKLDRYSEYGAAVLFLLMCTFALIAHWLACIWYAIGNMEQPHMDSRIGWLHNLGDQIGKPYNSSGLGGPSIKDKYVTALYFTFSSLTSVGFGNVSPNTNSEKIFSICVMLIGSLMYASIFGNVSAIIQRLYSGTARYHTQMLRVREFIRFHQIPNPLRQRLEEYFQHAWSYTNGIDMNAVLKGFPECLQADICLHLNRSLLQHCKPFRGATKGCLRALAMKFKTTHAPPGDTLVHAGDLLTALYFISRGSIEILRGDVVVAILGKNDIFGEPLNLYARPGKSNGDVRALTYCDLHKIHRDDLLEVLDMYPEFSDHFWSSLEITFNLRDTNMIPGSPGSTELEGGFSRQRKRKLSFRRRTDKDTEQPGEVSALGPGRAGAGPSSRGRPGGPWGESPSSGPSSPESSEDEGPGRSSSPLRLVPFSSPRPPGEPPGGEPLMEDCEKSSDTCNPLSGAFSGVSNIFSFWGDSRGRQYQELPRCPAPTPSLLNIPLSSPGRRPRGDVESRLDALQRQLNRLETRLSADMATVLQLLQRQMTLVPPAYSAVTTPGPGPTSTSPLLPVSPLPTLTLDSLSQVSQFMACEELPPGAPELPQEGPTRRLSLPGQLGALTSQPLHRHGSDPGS

Point of comparison: `Cc1ccc(C(=O)N/C(=C\c2ccc(-c3ccc(Cl)cc3)o2)C(=O)NCCCN(C)C)cc1`, “hERG current change (%, negative = inhibition) at 1uM” value -93.5%. Against it:
- CCN(C(=O)CSc1nc2cc(C(=O)OC)ccc2c(=O)n1Cc1ccco1)c1cccc(C)c1 — higher, 7.87%
- Cc1c(NC(=O)C(C)Oc2ccc(Br)cc2Cl)c(=O)n(-c2ccccc2)n1C (stereo not drawn) — higher, -1.81%
- COc1ccc(C(=O)NC(=S)NCc2ccco2)cc1 — higher, 15%
- Cc1cc(C)c(S(=O)(=O)Cc2ccc(Cl)cc2)c(=O)[nH]1 — higher, 9.42%
- O=C(N1CCN(CCO)CC1)N1c2ccccc2C=Cc2ccccc21 — higher, 13%
- COc1ccc(NC(=O)c2ccc(NC(=O)c3cccs3)cc2)cc1 — higher, 0.302%
- CCN(C(=O)CSc1nnc(NC2CCCCC2)s1)C1CCS(=O)(=O)C1 (stereo not drawn) — higher, 2.2%
- O=C(NCc1ccc(F)cc1)C1CCN(C(=O)NCc2ccccc2)CC1 — higher, 19.1%
- CCOc1ccc(NC(=O)CN2CCN(CC(=O)c3ccc(OC)c(OC)c3)CC2)cc1 — higher, -56.3%
- COc1ccc(S(=O)(=O)N2CCN(CC(=O)Nc3cccc(F)c3)CC2)cc1 — higher, -8.66%
- CCOc1ccc(NC(=O)CN2CCN(CC(=O)Nc3ccc(Cl)c(C(F)(F)F)c3)CC2)cc1 — higher, -6.47%
- CCOc1ccc(NC(=O)CN2CCN(CC(=O)Nc3ccc(F)c(F)c3)CC2)cc1 — higher, -87.9%
- CCOc1ccc(NC(=O)CN2CCN(CC(=O)Nc3cccc(F)c3)CC2)cc1 — lower, -97.2%
- O=C(c1ccc(F)cc1)C1CCN(C(=O)NCc2ccccc2)CC1 — higher, -5.59%
- CCOC(=O)N1CCN(CC(=O)Nc2ccc(F)c(F)c2)CC1 — higher, 8.59%
- O=C(CN1CCN(CC(=O)Nc2cccc(F)c2)CC1)Nc1ccc(-c2ccccc2)cc1 — higher, 13.6%
- CCOc1ccc(NC(=O)CNC(=O)c2ccc(OC)c(OC)c2)cc1 — higher, 5.55%
- O=C(NCc1ccccc1)N1CCC(n2cnc3cc(F)ccc32)CC1 — higher, -56.6%
- CCOc1ccc(NC(=O)CN2CCN(CC(=O)Nc3ccc(C(N)=O)cc3)CC2)cc1 — higher, -36.9%
- CCCCSc1nnc(-c2cc(Br)ccc2N)c(=O)[nH]1 — higher, 0.939%
- CCC(C)(C)NC(=O)C(c1ccc(OC)cc1)N(Cc1ccco1)C(=O)CCC(=O)Nc1cc(C)on1 (stereo not drawn) — higher, 4.86%
- COc1ccc(CC(NC(C)=O)C(=O)NC2CCN(C(=O)Nc3ccc(Cl)cc3)CC2)cc1OC (stereo not drawn) — higher, 10.2%
- O=C(COc1ccccc1[N+](=O)[O-])NCC1(N2CCCCC2)CCCCC1 — higher, -4.91%
- CCOC(=O)c1ccc(NC(=O)COc2coc(CN3CCc4ccccc43)cc2=O)cc1 — higher, 8.2%
- COc1ccc(OC)c(S(=O)(=O)N2CCC(C(=O)NCc3ccccc3OC)CC2)c1 — higher, 3.09%
- NC1=NC[C@@H](Cc2ccc(O)cc2)N1CCC12CC3CC(CC(C3)C1)C2 — higher, 10.4%
- N#CCCSc1ncnc2c1oc1ccccc12 — higher, 4.55%
- CCOc1ccc(NC(=O)CN2CCN(CC(=O)Nc3ccc(F)cc3)CC2)cc1 — higher, -87.3%
- Cc1[nH]c(-c2ccc(F)cc2)cc1C(=O)N1CCN(c2ccccc2)CC1 — higher, -29%
- CCOC(=O)N1CCN(C(=O)c2cc(-c3ccc(F)cc3)[nH]c2C)CC1 — higher, -54.1%
- COc1ccc(NC(=O)CN2CCN(c3ccc(F)cc3)CC2)cc1 — higher, 7.86%
- CCOC(=O)N1CCC(NC(=O)c2cc(-c3ccc(F)cc3)[nH]c2C)CC1 — higher, 11.6%
- CCOc1ccc(NC(=O)CN2CCN(c3ccc(F)cc3)CC2)cc1 — higher, 11.4%
- CCn1cc(/C=C/C(=O)Nc2c(C)nn(Cc3ccccc3C)c2C)cn1 — higher, 15.5%
- CC(=O)N/N=C/c1cc(C)n(-c2ccc(Br)cc2)c1C — higher, 1.14%
- CC1N(C(=O)N2CCOCC2)CCN1S(=O)(=O)c1ccc(Cl)cc1 (stereo not drawn) — higher, 4%
- Cc1ccc(C(=O)N/C(=C/c2ccc(-c3ccc(Br)cc3)o2)C(=O)NC2CCS(=O)(=O)C2)cc1 (stereo not drawn) — higher, 3.65%
- CN(C)CCCNC(=O)/C(=C\c1ccc(-c2ccc(Br)cc2)o1)NC(=O)c1ccccc1 — higher, -82%
- Cc1ccc(C(=O)N/C(=C\c2ccc(Cl)cc2)C(=O)NCC2CCCO2)cc1 (stereo not drawn) — higher, -38.7%
- Cc1ccc(C(=O)N/C(=C\c2ccc(-c3cc(Cl)ccc3Cl)o2)C(=O)NCc2cccnc2)cc1 — higher, 5.35%
- Cc1ccc(/C=C(\NC(=O)c2ccccc2)C(=O)NCCN2CCOCC2)o1 — higher, 1.36%
- Cc1ccc(C(=O)N/C(=C\c2ccc(-c3ccc(Br)cc3)o2)C(=O)NC2CCS(=O)(=O)C2)cc1 (stereo not drawn) — higher, 7.85%
- CN(C)CCNC(=O)/C(=C/c1ccc(-c2ccc(Cl)cc2)o1)NC(=O)c1ccccc1 — higher, -82%
- Cc1ccc(C(=O)N/C(=C\c2ccc(-c3ccc(Br)cc3)o2)C(=O)NCCCN(C)C)cc1 — higher, -84.2%
- O=C(NCCO)/C(=C\c1ccc([N+](=O)[O-])o1)NC(=O)c1ccccc1 — higher, 4.89%
- CN(C)CCNC(=O)/C(=C/c1ccc(-c2cccc(Cl)c2)o1)NC(=O)c1ccccc1 — higher, -31.4%
- CN(C)CCNC(=O)/C(=C/c1ccc(-c2ccc(Cl)cc2Cl)o1)NC(=O)c1ccccc1 — higher, -7.71%
- CCCc1cc(=O)[nH]c(SCC(=O)N(C)C2CCCCC2)n1 — higher, 13.3%
- CCSC1(SCC)N=C(N)C2(C#N)C(c3ccccc3)NC3=C(CCC3)C12C#N (stereo not drawn) — higher, 14.4%
- CN(C(=O)c1ccncc1)c1nnc(-c2cccnc2)s1 — higher, 12.8%
- CN(CC(=O)N1CCCCCC1)S(=O)(=O)c1ccc(Br)cc1 — higher, 0.738%
- COc1ccc(OCC(O)COc2ccc(C(=O)O)cc2)cc1 (stereo not drawn) — higher, 8.21%
- CCc1cc(C(=O)N/N=C/c2ccc(O)cc2)c2ccccc2n1 — higher, 9.78%
- Cn1ncc(Br)c1C(=O)Nc1ccc(Br)cn1 — higher, 16.3%
- CCC(C)[C@H](NC(=O)[C@@H]1CSC2c3ccccc3C(=O)N21)C(=O)N1CCCCC1 (stereo partly drawn) — higher, 8.7%
- CC1(C)CC(NC(=O)Cc2ccc(Cl)cc2)CC(C)(C)N1 — higher, 16.7%
- O=C(c1cc(-c2ccc(Cl)cc2)n(-c2ccc(Cl)cc2Cl)n1)N1CCOCC1 — higher, -40.7%
- O=C(c1cc(-c2ccc(Cl)cc2)n(-c2ccc(Cl)cc2)n1)N1CCOCC1 — higher, -56.8%
- O=C(c1cc(-c2ccc(Cl)cc2)n(-c2cc(Cl)ccc2Cl)n1)N1CCOCC1 — higher, -3.98%
- Cc1ccc(-n2nc(C(=O)O)cc2-c2ccc(Cl)cc2)cc1 — higher, 8.61%
- Cc1ccc(-n2nc(C(=O)N3CCOCC3)cc2-c2ccc(Cl)cc2)cc1 — higher, -87.4%
- O=C(c1cc(-c2ccc(Cl)cc2)n(-c2ccc(Cl)c(Cl)c2)n1)N1CCOCC1 — higher, 5.69%
- COc1ccc(NC(=O)C2CCC(C)(C(=O)O)C2(C)C)cc1 (stereo not drawn) — higher, 11.1%
- CC(OC(=O)c1ccccc1NCCO)C(=O)Nc1ccc(S(=O)(=O)N2CCOCC2)cc1 (stereo not drawn) — higher, 11.6%
- CN=C1S/C(=C\c2ccc(O)c(OC)c2)C(=O)N1C — higher, 14%
- Cc1cccc(-n2c(SCC(=O)N(C)C3CCS(=O)(=O)C3)nc3ccccc3c2=O)c1C (stereo not drawn) — higher, 13.9%
- O=C(NC1CCN(Cc2ccccc2)CC1)C1CCN(c2nnc(-n3cccc3)s2)CC1 — higher, -28.2%
- CC(CCc1ccccc1)NC(=O)C1CCCN(c2nnc(-n3cccc3)s2)C1 (stereo not drawn) — higher, -7.23%
- O=C(NC1CCN(Cc2ccccc2)CC1)C1CCCN(c2nnc(-n3cccc3)s2)C1 (stereo not drawn) — higher, -65.2%
- O=[N+]([O-])c1cccc2ccc(/C=C/c3ccc(Cl)cc3)nc12 — higher, 1.88%
- Cc1nc2ccc3nc(NC(=O)c4ccc5c(c4)OCCO5)sc3c2s1 — higher, 9.46%
- Cc1nc2c(ccc3nc(NC(=O)c4ccc5c(c4)OCCO5)sc32)s1 — higher, -86.6%
- Cc1nc2c(ccc3nc(NC(=O)c4ccc(S(=O)(=O)N(C)C)cc4)sc32)s1 — higher, 16.4%
- COc1ccc2c(c1)c(C(=O)O)c(C)n2CC(C)C — higher, -2.31%
- CC(NS(=O)(=O)/C=C/c1ccccc1)C(=O)O (stereo not drawn) — higher, 12.5%
- CC(C)Cn1cc(C(=O)N2CCC3(CC2)OCCO3)c2c3ccccc3n(C)c2c1=O — higher, -1.15%
- O=C(Cc1c(F)c(F)c(F)c(F)c1F)Nc1nc(-c2ccccc2)cs1 — higher, 9.84%
- CCCn1c(N2CCN(Cc3ccc(Cl)cc3)CC2)nc2ccccc21.Cl — higher, -4.77%
- CCn1c(N2CCN(Cc3ccc([N+](=O)[O-])cc3)CC2)nc2ccccc21.Cl — higher, -81.2%
- CCCn1c(N2CCN(C(=O)/C=C/C(=O)O)CC2)nc2ccccc21 — higher, 14.7%
- CCn1c(N2CCN(C(=O)/C=C/c3ccccc3)CC2)nc2ccccc21 — higher, -77.4%
- Cl.O=[N+]([O-])c1ccc(CN2CCN(c3ccc4ccccc4n3)CC2)cc1 — higher, -1.76%
- CC(C)Cn1c(N2CCN(C(=O)/C=C/c3ccccc3)CC2)nc2ccccc21 — higher, -32.9%
